Data as given in the supplement of paper PMC11732987, “Enantioselective OTUD7B fragment discovery through chemoproteomics screening and high-throughput optimisation” (Communications Chemistry, 2025).

What was measured:
Assay in all cases: log2 ratio of Biotin-Ahx-Ub-VS probe labelling (fragment/DMSO); higher = less target engagement (more negative = stronger competition), active = hit call of the paper (q ≤ 0.05, log2 ratio ≤ -1)
Conditions in all cases: compound concentration: 200 uM; treatment time: 3 h
USP19 = target: T1, USP19 (UniProt O94966)
T1 sequence (whole entry): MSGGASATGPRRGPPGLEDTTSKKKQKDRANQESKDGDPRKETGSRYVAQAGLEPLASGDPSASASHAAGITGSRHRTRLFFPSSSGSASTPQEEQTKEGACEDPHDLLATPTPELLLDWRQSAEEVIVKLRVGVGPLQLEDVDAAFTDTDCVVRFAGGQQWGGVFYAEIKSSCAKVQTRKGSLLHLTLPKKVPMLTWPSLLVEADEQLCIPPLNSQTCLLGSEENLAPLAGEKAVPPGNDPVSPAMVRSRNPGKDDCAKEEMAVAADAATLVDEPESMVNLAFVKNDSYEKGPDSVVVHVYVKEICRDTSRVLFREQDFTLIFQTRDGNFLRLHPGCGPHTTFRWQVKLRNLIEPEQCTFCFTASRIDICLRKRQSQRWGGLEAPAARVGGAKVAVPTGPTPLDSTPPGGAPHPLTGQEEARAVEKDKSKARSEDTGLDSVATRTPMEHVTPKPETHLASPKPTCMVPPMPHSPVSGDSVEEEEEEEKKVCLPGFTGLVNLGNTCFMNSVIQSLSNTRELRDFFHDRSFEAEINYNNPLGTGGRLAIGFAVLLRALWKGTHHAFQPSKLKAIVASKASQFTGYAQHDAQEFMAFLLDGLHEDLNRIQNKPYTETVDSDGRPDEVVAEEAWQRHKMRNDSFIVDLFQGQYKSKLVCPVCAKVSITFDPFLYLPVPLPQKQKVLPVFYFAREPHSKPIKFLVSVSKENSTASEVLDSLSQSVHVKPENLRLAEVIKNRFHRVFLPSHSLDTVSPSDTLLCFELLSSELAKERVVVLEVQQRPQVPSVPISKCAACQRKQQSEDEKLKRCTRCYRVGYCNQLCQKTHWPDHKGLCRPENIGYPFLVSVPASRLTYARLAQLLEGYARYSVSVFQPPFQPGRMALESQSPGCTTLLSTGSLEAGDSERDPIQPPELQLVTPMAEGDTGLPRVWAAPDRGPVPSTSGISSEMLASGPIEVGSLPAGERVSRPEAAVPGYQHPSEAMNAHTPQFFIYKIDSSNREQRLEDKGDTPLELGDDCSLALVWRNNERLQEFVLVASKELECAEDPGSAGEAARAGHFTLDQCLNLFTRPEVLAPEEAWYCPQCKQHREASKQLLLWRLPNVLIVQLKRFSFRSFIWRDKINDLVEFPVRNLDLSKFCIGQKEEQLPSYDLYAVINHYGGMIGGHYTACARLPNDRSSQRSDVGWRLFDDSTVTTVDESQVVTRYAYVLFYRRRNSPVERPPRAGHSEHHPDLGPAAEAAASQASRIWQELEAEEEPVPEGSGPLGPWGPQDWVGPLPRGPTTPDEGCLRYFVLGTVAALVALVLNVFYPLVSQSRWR
Method in brief: (§1)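 HEK293T lysate, 495 µg per sample in Tris/CHAPS/IGEPAL buffer with protease inhibitors, was treated in triplicate with fragment at 200 µM or vehicle for 3 h and then with Biotin-Ahx-Ub-VS at 0.5 µM final for 1 h. Labelled DUBs were NeutrAvidin-enriched, digested with LysC and trypsin, and run by diaPASEF LC-MS/MS. Spectronaut label-free quantities were global-median-normalised, and values are average log2 fragment/vehicle ratios by unpaired t-test on proteins with ≥2 unique peptides.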

USP22 = target: T2, USP22 (UniProt Q9UPT9)
T2 sequence (whole entry): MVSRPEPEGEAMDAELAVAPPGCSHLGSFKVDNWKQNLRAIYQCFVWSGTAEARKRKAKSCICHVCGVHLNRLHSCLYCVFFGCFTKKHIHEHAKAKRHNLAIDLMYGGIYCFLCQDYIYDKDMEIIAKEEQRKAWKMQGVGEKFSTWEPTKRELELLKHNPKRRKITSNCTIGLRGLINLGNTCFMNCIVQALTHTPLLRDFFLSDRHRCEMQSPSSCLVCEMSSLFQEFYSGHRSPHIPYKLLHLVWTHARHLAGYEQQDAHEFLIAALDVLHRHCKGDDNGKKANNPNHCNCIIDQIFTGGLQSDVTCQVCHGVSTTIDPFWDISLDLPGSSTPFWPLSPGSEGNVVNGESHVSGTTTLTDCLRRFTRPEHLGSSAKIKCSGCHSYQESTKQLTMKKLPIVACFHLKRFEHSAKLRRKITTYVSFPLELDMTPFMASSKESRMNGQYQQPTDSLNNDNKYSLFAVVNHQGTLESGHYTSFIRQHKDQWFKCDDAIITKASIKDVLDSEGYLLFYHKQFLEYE
Method in brief: as §1

USP24 = USP24 (UniProt Q9UPU5)
Method in brief: as §1

USP25 = target: T3, USP25 (UniProt Q9UHP3)
T3 sequence (whole entry): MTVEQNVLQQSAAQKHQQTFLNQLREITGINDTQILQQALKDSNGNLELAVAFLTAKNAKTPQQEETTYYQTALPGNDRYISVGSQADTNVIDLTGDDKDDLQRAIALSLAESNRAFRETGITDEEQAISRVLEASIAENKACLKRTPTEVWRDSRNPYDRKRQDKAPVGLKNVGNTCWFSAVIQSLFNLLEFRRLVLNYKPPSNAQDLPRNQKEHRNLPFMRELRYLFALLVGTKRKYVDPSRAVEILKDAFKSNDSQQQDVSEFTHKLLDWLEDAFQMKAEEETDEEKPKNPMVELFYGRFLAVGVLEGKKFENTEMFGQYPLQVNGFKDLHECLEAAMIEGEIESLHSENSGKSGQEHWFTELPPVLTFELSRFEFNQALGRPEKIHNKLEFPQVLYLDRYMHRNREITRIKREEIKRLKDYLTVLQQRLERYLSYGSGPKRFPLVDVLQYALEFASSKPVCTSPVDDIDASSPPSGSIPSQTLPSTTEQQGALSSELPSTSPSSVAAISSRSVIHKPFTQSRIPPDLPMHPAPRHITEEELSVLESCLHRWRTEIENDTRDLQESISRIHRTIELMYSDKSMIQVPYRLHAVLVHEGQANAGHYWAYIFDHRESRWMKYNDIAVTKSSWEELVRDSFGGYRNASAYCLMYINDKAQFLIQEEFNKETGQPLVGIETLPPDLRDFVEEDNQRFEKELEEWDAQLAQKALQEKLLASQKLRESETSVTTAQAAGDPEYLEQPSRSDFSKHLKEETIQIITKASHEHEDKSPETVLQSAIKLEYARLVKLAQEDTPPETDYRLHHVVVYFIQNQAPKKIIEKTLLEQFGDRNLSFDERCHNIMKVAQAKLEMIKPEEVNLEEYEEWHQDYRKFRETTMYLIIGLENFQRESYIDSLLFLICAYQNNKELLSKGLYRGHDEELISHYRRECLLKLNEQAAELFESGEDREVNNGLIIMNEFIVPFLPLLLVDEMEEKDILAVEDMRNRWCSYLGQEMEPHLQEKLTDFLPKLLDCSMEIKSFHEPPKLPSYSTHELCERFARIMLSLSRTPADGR
Method in brief: as §1

USP28 = target: T4, USP28 (UniProt Q96RU2)
T4 sequence (whole entry): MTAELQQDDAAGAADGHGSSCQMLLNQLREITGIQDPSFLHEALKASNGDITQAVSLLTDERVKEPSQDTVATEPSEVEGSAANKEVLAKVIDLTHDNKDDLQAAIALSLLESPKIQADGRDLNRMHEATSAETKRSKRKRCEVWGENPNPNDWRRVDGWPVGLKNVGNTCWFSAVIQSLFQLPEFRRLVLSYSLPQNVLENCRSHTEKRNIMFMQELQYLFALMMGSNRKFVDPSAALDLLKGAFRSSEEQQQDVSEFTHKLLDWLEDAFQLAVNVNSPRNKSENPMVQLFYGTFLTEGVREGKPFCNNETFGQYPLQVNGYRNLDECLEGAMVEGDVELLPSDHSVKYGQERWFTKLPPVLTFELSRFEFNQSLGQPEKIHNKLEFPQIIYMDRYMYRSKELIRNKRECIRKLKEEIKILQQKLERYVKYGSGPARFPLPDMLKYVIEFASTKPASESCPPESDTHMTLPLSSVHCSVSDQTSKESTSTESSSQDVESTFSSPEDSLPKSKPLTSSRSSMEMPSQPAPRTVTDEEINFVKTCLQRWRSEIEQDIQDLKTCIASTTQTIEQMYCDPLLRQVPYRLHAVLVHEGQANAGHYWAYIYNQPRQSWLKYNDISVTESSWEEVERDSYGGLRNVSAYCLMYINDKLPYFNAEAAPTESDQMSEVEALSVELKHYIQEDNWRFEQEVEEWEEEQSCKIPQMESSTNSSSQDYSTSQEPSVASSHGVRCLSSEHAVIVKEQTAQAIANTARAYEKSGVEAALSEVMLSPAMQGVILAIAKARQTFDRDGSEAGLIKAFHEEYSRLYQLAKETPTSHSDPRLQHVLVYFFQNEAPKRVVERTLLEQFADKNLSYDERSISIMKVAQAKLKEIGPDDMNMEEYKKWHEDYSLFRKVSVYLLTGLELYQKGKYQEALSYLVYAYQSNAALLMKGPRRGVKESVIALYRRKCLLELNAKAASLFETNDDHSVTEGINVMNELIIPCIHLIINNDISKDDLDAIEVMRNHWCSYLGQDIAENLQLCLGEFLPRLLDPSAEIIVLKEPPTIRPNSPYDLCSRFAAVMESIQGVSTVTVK
Method in brief: as §1

Measured: log2 ratio of Biotin-Ahx-Ub-VS probe labelling

Chain of USP24 (Q9UPU5 whole entry): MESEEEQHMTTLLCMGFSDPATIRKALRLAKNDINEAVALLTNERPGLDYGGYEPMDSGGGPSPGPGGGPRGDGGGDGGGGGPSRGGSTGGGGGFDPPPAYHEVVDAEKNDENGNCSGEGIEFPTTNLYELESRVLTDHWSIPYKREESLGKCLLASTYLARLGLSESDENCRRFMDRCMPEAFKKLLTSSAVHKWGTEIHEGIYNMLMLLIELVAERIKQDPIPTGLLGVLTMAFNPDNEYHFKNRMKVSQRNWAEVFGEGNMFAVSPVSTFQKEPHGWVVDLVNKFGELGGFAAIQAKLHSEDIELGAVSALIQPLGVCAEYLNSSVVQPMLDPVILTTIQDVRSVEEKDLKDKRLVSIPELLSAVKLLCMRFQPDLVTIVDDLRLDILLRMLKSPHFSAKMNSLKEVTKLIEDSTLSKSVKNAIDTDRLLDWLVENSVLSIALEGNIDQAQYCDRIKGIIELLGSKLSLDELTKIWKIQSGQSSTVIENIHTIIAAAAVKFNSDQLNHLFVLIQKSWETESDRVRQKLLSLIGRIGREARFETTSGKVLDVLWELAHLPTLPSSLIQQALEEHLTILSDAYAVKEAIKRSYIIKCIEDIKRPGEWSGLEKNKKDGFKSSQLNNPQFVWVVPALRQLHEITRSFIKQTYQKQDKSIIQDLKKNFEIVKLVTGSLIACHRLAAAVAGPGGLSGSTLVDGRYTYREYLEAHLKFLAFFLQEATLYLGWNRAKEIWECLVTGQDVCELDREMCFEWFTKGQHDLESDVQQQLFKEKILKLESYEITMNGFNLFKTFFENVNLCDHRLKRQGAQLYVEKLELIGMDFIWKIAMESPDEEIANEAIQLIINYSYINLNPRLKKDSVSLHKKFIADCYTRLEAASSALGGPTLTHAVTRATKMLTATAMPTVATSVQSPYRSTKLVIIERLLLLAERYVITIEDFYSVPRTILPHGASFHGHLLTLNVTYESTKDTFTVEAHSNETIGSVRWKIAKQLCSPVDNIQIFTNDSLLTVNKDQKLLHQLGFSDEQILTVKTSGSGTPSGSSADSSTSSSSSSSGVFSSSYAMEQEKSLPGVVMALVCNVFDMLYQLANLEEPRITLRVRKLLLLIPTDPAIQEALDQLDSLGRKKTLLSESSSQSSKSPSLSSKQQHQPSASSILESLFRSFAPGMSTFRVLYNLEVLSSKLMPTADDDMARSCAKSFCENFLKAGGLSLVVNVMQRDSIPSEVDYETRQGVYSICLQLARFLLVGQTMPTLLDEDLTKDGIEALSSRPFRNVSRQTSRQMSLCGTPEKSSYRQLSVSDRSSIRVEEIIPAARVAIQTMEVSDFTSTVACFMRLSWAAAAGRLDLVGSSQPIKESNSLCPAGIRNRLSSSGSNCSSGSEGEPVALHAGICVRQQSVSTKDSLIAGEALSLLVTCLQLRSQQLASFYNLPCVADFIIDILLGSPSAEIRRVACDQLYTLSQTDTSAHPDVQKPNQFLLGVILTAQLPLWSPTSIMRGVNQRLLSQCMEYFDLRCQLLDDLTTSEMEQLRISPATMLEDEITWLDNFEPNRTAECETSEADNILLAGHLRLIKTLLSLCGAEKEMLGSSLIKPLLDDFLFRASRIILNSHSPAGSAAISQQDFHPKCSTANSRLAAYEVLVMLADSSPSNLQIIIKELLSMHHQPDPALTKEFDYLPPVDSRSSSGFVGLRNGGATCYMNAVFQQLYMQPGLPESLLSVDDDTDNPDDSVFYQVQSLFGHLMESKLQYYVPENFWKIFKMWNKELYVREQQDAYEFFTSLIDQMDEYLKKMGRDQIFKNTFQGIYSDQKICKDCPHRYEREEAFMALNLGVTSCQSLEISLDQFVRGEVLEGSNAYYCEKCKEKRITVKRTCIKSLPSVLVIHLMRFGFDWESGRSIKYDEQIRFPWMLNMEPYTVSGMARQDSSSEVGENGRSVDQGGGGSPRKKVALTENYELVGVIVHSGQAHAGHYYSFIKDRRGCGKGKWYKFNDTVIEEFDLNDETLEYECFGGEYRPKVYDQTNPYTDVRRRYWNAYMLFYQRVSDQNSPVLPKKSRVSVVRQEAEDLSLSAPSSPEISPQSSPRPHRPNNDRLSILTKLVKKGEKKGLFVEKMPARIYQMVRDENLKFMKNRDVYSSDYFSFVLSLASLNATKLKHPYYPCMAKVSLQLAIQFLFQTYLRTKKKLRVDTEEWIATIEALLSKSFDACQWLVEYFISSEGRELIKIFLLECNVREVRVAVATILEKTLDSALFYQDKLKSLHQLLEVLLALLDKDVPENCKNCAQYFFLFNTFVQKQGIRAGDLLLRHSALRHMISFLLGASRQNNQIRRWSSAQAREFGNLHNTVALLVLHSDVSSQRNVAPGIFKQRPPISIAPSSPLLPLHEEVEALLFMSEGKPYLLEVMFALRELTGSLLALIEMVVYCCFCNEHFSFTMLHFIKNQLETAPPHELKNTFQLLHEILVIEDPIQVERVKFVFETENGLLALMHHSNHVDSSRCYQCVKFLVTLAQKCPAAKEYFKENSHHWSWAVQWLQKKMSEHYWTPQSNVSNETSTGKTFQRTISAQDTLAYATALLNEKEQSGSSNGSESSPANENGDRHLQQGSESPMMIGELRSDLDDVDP

Cc1nc(CC2CCN(C(=O)CCl)CC2)no1
inactive: USP19 -0.747 | USP22 -0.386 | USP24 -0.783 | USP25 -0.763 | USP28 -0.873
